The source made the active and inactive calls. How the calls were made is not given here.
Assay: Biochemical counterscreen for C difficile toxins, absence of UDPG, inhibitor dose response (AID 720650)
Details: series mostly up to 19.5 µM; activity change, negative = inhibition: at the top concentration

Structure (SMILES)	AC50	activity change, negative = inhibition
O=C(Nc1ccc(O)cc1)/C(=C\c1ccncc1)NC(=O)c1ccccc1	11.8 µM (active)	
Oc1ccc(-c2nc3cnccn3c2Nc2ccc3c(c2)OCCO3)cc1		-2.26% (inactive)
CS(=O)(=O)Nc1cccc(C2=NN(C(=O)c3ccccc3)C(c3cccs3)C2)c1 (centres undefined)		-13.6% (inactive)
CCc1ccc2oc(-c3cc(N)ccc3Cl)nc2c1		-14.5% (inactive)
CCN(C(=O)CN1C(=O)NC2(CCC(C)CC2)C1=O)C1CCCCC1 (centres undefined)		-4.99% (inactive)
CCOC(=O)c1c(C)[nH]c(C)c1C(=O)COC(=O)/C=C/c1ccco1	> 39 µM (inactive)	
Cc1ccc(C)c2sc(NC(=O)c3ccc(N4C(=O)CCC4=O)cc3)nc12		-13.2% (inactive)
Cc1ccc(C(=O)Nc2ccc(N3CCCCC3)cc2)cc1		-8.38% (inactive)
O=S(=O)(c1ccccc1)N1CCN=C1SCc1ccccc1	> 39 µM (inactive)	
CCCCn1c(-c2ccccc2C)nc2cc3[nH]c(=O)c(C(C)C)nc3cc21		-15.5% (inactive)
CC(Sc1nccn1C)C(=O)c1c(N)n(C)c(=O)n(C)c1=O (centres undefined)		13% (inactive)
Cc1ccc(NNC(=O)c2ccno2)c(C)c1	5.41 µM (active)	
O=c1c([N+](=O)[O-])cccn1Cc1ccc(F)cc1Cl		-8.58% (inactive)
CN(C)/C=C(\C#N)C(=O)Nc1ccc(O)cc1F	9.11 µM (active)	
O=C(Nc1ccc(O)cc1)/C(=C\c1cccs1)NC(=O)c1ccccc1	17.1 µM (active)	
COc1ccc(-c2cn3cc(C)ccc3n2)cc1F	> 39 µM (inactive)	
C[C@H](CO)N1C[C@H](C)[C@@H](CN(C)C(=O)Nc2ccc(C(F)(F)F)cc2)Oc2c(NS(=O)(=O)c3ccccc3)cccc2C1=O	> 39 µM (inactive)	
COc1cc(/C(C)=N/NC(=O)CSc2nnc(C)s2)ccc1O		3.12% (inactive)
C[C@@H]1CN([C@@H](C)CO)S(=O)(=O)c2ccc(C#Cc3ccncc3)cc2O[C@H]1CN(C)C(=O)C1CC1		-4.95% (inactive)
Cc1cc(O)ccc1N=Cc1c(C(F)(F)F)[nH][nH]c1=O	10.9 µM (active)	

Structure (SMILES)	AC50	activity change, negative = inhibition
Cc1ccc2c(C)c3ccc4ccccc4c3c[n+]2c1		10.6% (inactive)
Cc1cc(C)c(S(=O)(=O)N2CCCCC2C(=O)O)c(C)c1 (centres undefined)		-14% (inactive)
O=C(NC(=S)Nc1ccc(N2CCOCC2)cc1)c1ccccc1		-9.02% (inactive)
Fc1ccc(-c2nc3ccc(Br)cn3c2Cc2ccccc2)cc1		-2.94% (inactive)
CCOc1ccccc1/C=C/c1onc(C)c1S(=O)(=O)N1CCC(C(=O)NC(C)(C)C)CC1		-3.36% (inactive)
COc1ccc(C2=NS(=O)(=O)N(C)C(C(=O)N(C)Cc3ccccc3)=C2)cc1		-4.01% (inactive)
COc1ccc(C2=NS(=O)(=O)N(C)C(C(=O)N(C)Cc3ccccc3)=C2)cc1OC		-7.42% (inactive)
COc1cc(/C=C/C(=O)OCC(=O)NC(=O)NC(C)(C)C)ccc1O		6.81% (inactive)
Cn1c(-c2ccc(F)c(F)c2)cc2onc(-c3ccccc3)c2c1=O		-4.71% (inactive)
Cc1ccc(-c2nc3ccc([N+](=O)[O-])cc3[nH]2)cc1	7.38 µM (active)	
CCc1ccc(NC(=O)C2=CC(c3ccc(OC)cc3)=NS(=O)(=O)N2C)cc1		-6.94% (inactive)
CN(CCN1CCOCC1)C(=O)CC1C(=O)NCCN1Cc1ccccc1C(F)(F)F (centres undefined)		8.75% (inactive)
CC1=NCCc2c1[nH]c1cc(O)ccc21	21.9 µM (active)	
Cn1cc(C(CO)Cc2ccccc2)c2ccccc21 (centres undefined)	> 39 µM (inactive)	
CN1CCN(C(CNC(=O)c2ccc(Br)o2)c2ccc(F)cc2)CC1 (centres undefined)		-7.41% (inactive)
Cc1ccc(S(=O)(=O)Oc2cccc(/C=N/n3cnnc3)c2)cc1	> 39 µM (inactive)	
Nc1ncnc2[nH]c(=S)[nH]c12	> 39 µM (inactive)	
CS(=O)(=O)N(CC(=O)Nc1ccc(S(=O)(=O)N2CCOCC2)cc1)c1ccccc1Br		-6.84% (inactive)
C=CCN=c1scc(C)n1/N=C/c1ccc(O)c(O)c1	> 39 µM (inactive)	
